This note sets out measurements from PubChem BioAssay (Tox21).

Active and inactive are the calls of the source. Calls follow the shape of the dose curve; as a rule, active = well fitted curve in the direction sought with a large enough effect in the repeat runs; inconclusive = weak or mixed curves; inactive = flat fitted curve, though single readings scatter.

The assay is described as follows: qHTS assay to test for compound auto fluorescence at 535 nm (green) in HEK293 cells (AID 720680). Particulars: green autofluorescence 485/535 nm; series mostly up to 91.3 µM. The text has this: U.S. Tox21 Program National Center for Advancing Translational Sciences [NCATS] NIH Chemical Genomics Center [NCGC] U.S. Environmental Protection Agency [EPA] National Institutes of Environmental Health Sciences [NIEHS] National Toxicology Program [NTP] U.S. Food and Drug Administration [FDA] Tox21 Assay Overview: Compound auto fluorescence often interferes with screening of the compound library against various biological targets and signaling pathways. Some of these compounds may have fluorophoric properties. Such properties may interfere with the assay outputs resulting in false positives and/or negatives. To decrease such complications and ensure the compound activities are relevant in terms of biological response, the Tox21 10K compound library was screened for auto fluorescence. From the fluorophores used as reporter signals in our screening assays, the auto fluorescence equivalencies of compounds against three fluorophores have been evaluated: Triamterene, Fluorescein and Rose Bengal sodium for blue, green and red fluorescence, respectively. The fluorescence intensities were measured using Excitation/Emission wavelengths at 405/460nm, 485/535nm and 540/590nm for blue, green and red labels, respectively. This assay includes the green fluorescence data.
Tox21 Assay Protocol Summary: 2,000 HEK293 cells in 5 uL of culture medium containing 10% dialyzed FBS per well were dispensed into black wall/clear bottom 1536-well plates using a Multidrop Combi Dispenser (Thermo Scientific). The assay plates were incubated for 4-5 hr at 37C to allow cell attachment to the well bottom, followed by the transfer of 23 nL compound or DMSO vehicle by a pintool work station (Kalypsys, San Diego, CA). After the assay plates were incubated overnight at 37C and 5% CO2, fluorescence intensities in the assay plates were measured by an Envision (PerkinElmer, Shelton, CT) plate reader using three labels for measuring blue, green and red fluorescence at […] 460, 535 and 590nm respectively.
For `CCOP(=S)(OCC)Oc1cnc2ccccc2n1`, the compound was called inactive.
Then `O=c1ccc(=O)[nH][nH]1`, with “inactive”; and `[O-][Cl+2]([O-])O`, with “inactive”; and `c1cc2c3c(cccc3c1)CC2`, with “inactive”.
Then `COP(N)(=O)SC` (stereo not given), with “inactive”; and `Cc1cc(Cl)ccc1O`, with “inactive”.
As for `CCc1cccc(C)c1N(C(=O)CCl)C(C)COC` (stereo not given), the entry is “inactive”; as for `Cc1ccc(N)cc1Cl`, “inactive”.
Regarding `C1CN2CCN1CC2`, the result was inactive.
Then `CN(N=O)c1ccccc1`, with “inactive”.
For the compound `BrCCBr`, the compound was classed as inactive.
On to `CCN(CC)CCO`, for which the result was inactive.
`O=NN1CCCC1`: the call was inactive.
Then `COc1ccc2c3c1O[C@H]1[C@@H](O)C=C[C@H]4[C@@H](C2)N(C)CC[C@@]341`, with “inactive”; and `CC(C)C1(C)N=C(c2nc3ccccc3cc2C(=O)O)NC1=O` (stereo not given), with “inactive”.
For `CNC(=O)Oc1ccccc1OC(C)C`, the result was inactive.
As to `CCCC1COC(Cn2cncn2)(c2ccc(Cl)cc2Cl)O1` (stereo not given), the call was inactive.
As for `Nc1ccc(Cc2ccc(N)cc2)cc1`, the outcome was inactive.
With `Clc1ccccc1Cl`, the call was inactive.
Then `CCOP(OCC)OCC`, with “inactive”; and `C[C@]12CC[C@H]3[C@@H](CC[C@@]45O[C@@H]4C(O)=C(C#N)C[C@]35C)[C@@H]1CC[C@@H]2O`, with “inactive”.
Then `C=CC(N)=O`, with “inactive”; and `CC(Br)C(=O)O` (stereo not given), with “inactive”.
Then `COCCl`, with “inactive”; and `CN(C)CCO`, with “inactive”; and `NCCc1ccc(O)cc1`, with “inactive”.
As to `O=S(=O)(c1ccc(O)cc1)c1ccc(O)cc1`, the result was inactive.
For `OC(O)C(Cl)(Cl)Cl`, the compound was called inactive.
As for `CC(C)OC(=O)Nc1cccc(Cl)c1`, the entry is “inactive”; as for `CN(C)N=O`, “inactive”; as for `ClCCBr`, “inactive”.
As for `COC(=O)c1ccccc1N`, the entry is “inactive”; as for `CCNc1nc(NC(C)(C)C)nc(SC)n1`, “inactive”.
Then `O=C(O)c1ccccn1`, with “inactive”.
As for `Cc1ccc([N+](=O)[O-])cc1C`, the compound was classed as inactive.
On to `O=c1[nH]c(=O)[nH]c(=O)[nH]1`, for which the compound was classed as inactive.
Consider `CC(C)C#N`, for which the compound was classed as inactive.
Then `Nc1ccc(Oc2ccc(N)cc2)cc1`, with “inactive”.
Then `CCOP(=S)(OCC)SCCSCC`, with “inactive”; and `C=CCO`, with “inactive”.
